# Results taken from PubChem BioAssay AID1347423 (Functional Genomics Laboratory (NCATS/FGL), 2020).
# Hit rate of the full screen: of about 52,000 sequences, about 210 (0.4%) were called active. Shown is part of a subset that was picked to be rich in actives. Values without a mark were called inactive.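 How the source made its calls: active means gene whose silencing raises cell survival under the drug, median off-target-corrected z-score across its silencing RNAs 2 or more; inactive means the rest.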
# Experiment: Resistance to Poly (ADP-Ribose) Polymerase inhibitor: Gene Identification via Genome-wide siRNA Screen
# Conditions: mouse BRCA2 R2336H ES cells, olaparib, CellTiter-Glo viability; active compounds read high
# Outline: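 Genome-wide siRNA screen (3 siRNAs/gene, 20 nM) in mouse ES cells carrying hypomorphic BRCA2 R2336H; olaparib 500 nM added 48 h post-transfection, CellTiter-Glo viability 72 h later. Normalized to plate-median negative control; MAD z-scores, gene median, seed-adjusted.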
row,Sequence,z-score
1,GCUGUUUUAUCUCCAAUGGTT against Araf1,1.6 (active)
2,GCCUUACUCUCUCAGUCCUTT against D930018N13,-1.82
3,CCACAGCCAAAUGCACAAGTT against Gm1631,-0.237
4,CGAUGAAAUCAUCACUAUCTT against Cyfip1,-0.619
5,CCUUGUAUCCUUAAUCCUCTT against Ppt1,0.555
6,GGGAAAUGGCUCAUACUGGTT against 2210010C04Rik,-0.608
7,GGGCCUUUGGAUGUUGCUATT against Abcc10,1.24
8,GGAGAAAAGGAUGUUGUUATT against 2310005P05Rik,2.57
9,GGAUGCUGUAACACUUUAUTT against Bcl6,-1.71
10,GGUUAUUAAGAGCACUUUCTT against Catsper3,-0.553
11,GCAACACAUUUGAACCACUTT against Usp15,2.9 (active)
12,GGAAAACAGCUUUGAUUGGTT against E130009J12Rik,1.42
13,CGAAGCUAAAGGAUAUAGATT against 1110025H10Rik,0.236
14,GGGAUACCAUGGGAAUAGUTT against Vps52,0.468
15,GCACACCCAAUGCUCUAAGTT against Mare,0.284
16,GGUAUACACAUGAAAACCATT against 3110023B02Rik,2.35
17,GCAGGUGCCAACAUUAUUGTT against 0610039C21Rik,1.5
18,GCUGAACUAUAACUUGAAATT against Stat1,0.735
19,GUAUGAUGCACUCCAGUUGTT against Hdac8,-1.38
20,GGAAGAAGAGCUCUUUAAATT against Acate2,0.108

row,Sequence,z-score
1,GCUUUUACAAGACCUGUUCTT against Pde2a,1.02 (active)
2,CGAGGUGACCUACAAGAUUTT against AI481750,0.982
3,GGAGAGCUGGAACAAUAGCTT against Bcl2l2,2.66 (active)
4,GGUGUUUAAAGAUUUCGUUTT against Dhrs2,0.996
5,GGAAAAGAUACGGAAGAUUTT against Acpp,0.216 (active)
6,GCCAAUGUAACCUUCAAAATT against Lypla1,0.603
7,GGCACAGGGACCAUUGUUGTT against Hsd17b1,2.34 (active)
8,CAAACCCAUGUUCUAAAUGTT against Oog3,0.339
9,GGGAUCGAUCAAUCAUAACTT against Tcfap2c,1.8
10,CCUUGAUGACGAAAACAUATT against Plekha2,0.756
11,GCUCAACAGACUCUGUACUTT against Igsf4d,2.89
12,GGUGUGCAUCAAGCGACUGTT against Cacng6,1.29
13,GGGCUAAAGUAUAUCCAUUTT against Mapk1,1.14 (active)
14,GGACCAGAAAAUUCACUUUTT against Gdap2,-1.39
15,GGUCCCAGUGUCAUGUCUUTT against Cdipt,0.00151
16,GGAUUGCUGUGCCUUAUGATT against 2010004A03Rik,0.503
17,GGAGGAAGAAACAGAACCATT against A930021G21Rik,-2.36
18,GGCUGAACUCAAAAAGACGTT against Hand1,2.07
19,GGGUGCUUAAUAAACAUAATT against Slc22a8,1.12
20,GGGUAGACAGAAAGCCUUUTT against Olfr111,-0.573
